Results taken from ChEMBL document CHEMBL3988442, “University of Dundee, Small-Polar-MMV Screening Library” (2021).
Screen size: about 48,000 compounds; about 13,000 (27%) showed an effect of 50% or more. The list shows a part of the results.

system: Wolbachia pipientis; experiment: Anti-Wolbachia Cell-Based Screen; assay type: functional; parameters: scale not given: in the data most compounds retested in dose-response had high values; conditions: 5 µM

SMILES	Percent Effect [%]
N#CCCNC(=O)CSc1ccc(F)cc1F	-9.893
CS(=O)(=O)N1CCC2(CCCN(c3ncc(F)cn3)C2)C1 (stereo unspecified)	6.577
COC1COC2(CCN(Cc3ccccc3Cl)CC2)C1.O=C(O)C(F)(F)F (stereo unspecified)	-10.24
CCc1cnc(N2C[C@H]3C[C@H](C(=O)NC4CCC4)[C@@H](C2)O3)nc1	-0.2357
CC(C)(C)OC(=O)N1CCC[C@H](NCc2cc[nH]c2)C1	-5.919
CCS(=O)(=O)NCCNc1c(C#N)cnc2c(F)cc(F)cc12	9.088
CCN1CCN(C(=O)c2scnc2C)CC1	114.5
CC(C)NC(=O)N1CCC2(CC1)Cc1ccccc1CNC2=O	106.4
CCOC(=O)C1CN(CC2CC2)Cc2ncn(CC)c21.O=C(O)C(F)(F)F (stereo unspecified)	1.772
O=C1CC[C@H]2CN(Cc3cccnc3)CC[C@H]2N1CCc1c[nH]cn1	-39.87
Cc1ccc(CN(C)C(=O)CN2CCOC(Cn3cncn3)C2)o1 (stereo unspecified)	-4.818
CCC(NC(=O)Nc1ccc(OC)c(C)c1)c1noc(C)n1 (stereo unspecified)	-4.029
Cc1nc[nH]c1-c1nccn1-c1ccc(C(N)=O)c(N2CCCC2)c1	8.513
COc1ncnc(N)c1CNCCOc1ccccc1Cl	-0.9521
COCCN(C)C[C@H]1C[C@H](CO)CN(C(=O)c2ccn(C)c(=O)c2)C1	59.73
Cc1cccc(CN2CCC3(CCCN(Cc4cnn(C)c4)C3)C2=O)n1 (stereo unspecified)	94.18
COCCN1CCN(Cc2noc(C3CC3)n2)CC1C (stereo unspecified)	-13.95
Cc1ccc(C(=O)N2CCc3ncccc3C2)cc1N1CCNC1=O	0.3953
Cc1nn(C)c(Cl)c1C1CCCN1C(=O)c1cnccn1 (stereo unspecified)	91.27
CC1(C)CN(C(=O)c2ccccc2-n2cncn2)CC1(C)O (stereo unspecified)	-36.51
Cc1ccc(-c2cnn(CC(=O)NC(C)C)c2)cc1	96.48
Cc1cc(C(=O)NC(C)c2nnn[nH]2)c2cccc(C)c2n1 (stereo unspecified)	0.7589
Cc1nc(C(=O)N2CCC(Cc3cnc4[nH]ccc4c3)C2)co1 (stereo unspecified)	-2.794
CN(C)C[C@H]1OC[C@@H]2CCN(C(=O)c3ccc[nH]3)C[C@@H]21.O=C(O)C(F)(F)F	-11.36
Cc1occc1C(=O)N1CCO[C@H]2[C@H](OCc3cccnc3)CC[C@@H]21.O=C(O)C(F)(F)F	4.513
COCCN1CCN(Cc2ccc3nsnc3c2)[C@H]2CS(=O)(=O)C[C@H]21	0.2231
